# Measured values published in PubChem BioAssay (NCI).
# The panel holds about 83,000 compounds, 20% with a hit somewhere; the sample as a whole holds those more often.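 The test compound was applied at a single concentration to cells in 96-well plates for 48 hours, and percent growth was recorded.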 Values without a mark were called inactive. The source made the active and inactive calls. Rule for the calls: active = growth percent below 10; inactive = the rest.
# Tests used:
# Assay in all cases: NCI-60 one-dose screen, 48 h (100 = growth as untreated, 0 = no growth, -100 = all killed)
# Conditions in all cases: 10 µM unless noted
# SR leukemia = system: SR leukemia
# RPMI-8226 leukemia = system: RPMI-8226 leukemia
# OVCAR-4 ovarian = system: OVCAR-4 ovarian
# SK-OV-3 ovarian = system: SK-OV-3 ovarian
# IGROV1 ovarian = system: IGROV1 ovarian
# OVCAR-3 ovarian = system: OVCAR-3 ovarian
# NCI/ADR-RES ovarian = system: NCI/ADR-RES ovarian
# HS 578T breast = system: HS 578T breast
# OVCAR-5 ovarian = system: OVCAR-5 ovarian
# OVCAR-8 ovarian = system: OVCAR-8 ovarian
SMILES,growth (SR leukemia),growth (RPMI-8226 leukemia),growth (OVCAR-4 ovarian),growth (SK-OV-3 ovarian),growth (IGROV1 ovarian),growth (OVCAR-3 ovarian),growth (NCI/ADR-RES ovarian),growth (HS 578T breast),growth (OVCAR-5 ovarian),growth (OVCAR-8 ovarian)
COc1cc(C(=O)/C=C/c2cc(-c3ccc4c(c3)OCO4)n[nH]2)cc(OC)c1OC,-25.3% (active),-42.4% (active),27.7%,60.8%,64.8%,-17.8% (active),-13.5% (active),–,–,–
COc1cnc2c(c1)C(=O)c1c-2n(CCCN2CCN(CCO)CC2)c(=O)c2cc([N+](=O)[O-])ccc12,-12.5% (active),44.6%,79.4%,54.8%,74.2%,84.4%,111%,84.9%,–,–
O=C(Nc1ccc(/C=C2\SC(=O)N(Cc3ccc(OC(F)(F)F)cc3)C2=O)cc1)c1ccc(Cl)c([N+](=O)[O-])c1,-0.106% (active),-11.2% (active),31.4%,93.7%,79.9%,48.2%,73.6%,72.1%,85.5%,–
CCCCC/C(=C\c1ccccc1)C1OC(C)C(C)O1 (stereo not given),99.4%,–,108%,96.7%,112%,101%,100%,110%,93.7%,96.3%
c1ccc2[nH]c(-c3cc(-c4ccc5c(c4)OCO5)n[nH]3)nc2c1,28%,7.45% (active),60.5%,76.9%,56.6%,40.8%,59.6%,–,86.4%,–
O=C1C(=O)N(CCCCn2cc(-c3ccccc3)nn2)c2ccccc21,108%,95.6%,106%,111%,101%,111%,104%,99.1%,102%,–
COc1cccc(NC(=O)c2sc3nc4c(cc3c2N)C(=O)CCC4)c1,3.01% (active),0.464% (active),58.9%,-2.7% (active),49.2%,-2.17% (active),-31.2% (active),–,50%,–
COc1cc(-c2cc(-c3nc4cc(Cl)c(Cl)cc4[nH]3)[nH]n2)cc(OC)c1OC,54.5%,-7.57% (active),52.5%,104%,87.2%,52.2%,39.1%,–,101%,–
C=C(C)[C@@H]1CC[C@]2(C(=O)OC)CC[C@]3(C)[C@H](CC[C@@H]4[C@@](C)(CC/C(N)=N/O)[C@H](C(=C)C)CC[C@]43C)[C@@H]12,69.2%,93%,92.1%,115%,107%,103%,101%,93.9%,105%,–
Cc1nn(-c2ccc(Cl)cc2)c(=O)n1CCn1cnc2ccccc21,104%,104%,118%,–,102%,111%,103%,100%,99.9%,–
COC(=O)C(Cc1ccccc1)n1cc(COc2nc(Cl)nc(Nc3ccc(Cl)cc3)n2)nn1 (stereo not given),66.8%,72.7%,104%,106%,99%,87.2%,101%,81.6%,–,–
COc1ccc2c(c1)C/C(=C\c1cc(-c3cc(OC)c(OC)c(OC)c3)n[nH]1)C2=O,57.8%,52.8%,82.2%,102%,106%,93.6%,83.4%,91.8%,97.5%,–
COc1ccc2nc(-c3cc(-c4cc(OC)c(OC)c(OC)c4)n[nH]3)[nH]c2c1,13.8%,-50.6% (active),-21.9% (active),33.8%,18.7%,-29% (active),-0.97% (active),–,58.8%,–
Cn1c2c(Cl)c(Cl)ccc2c2c(C#N)c[nH]c(=O)c21,112%,65.2%,99.5%,107%,89.5%,110%,103%,84.5%,123%,–
CC(=O)OC(C)COc1ccc(-c2ccccc2)cc1 (stereo not given),97.1%,–,106%,109%,112%,107%,118%,103%,96.8%,95.9%
O=c1c2sc3ncc(Br)cc3c2ncn1-c1cccc(Cl)c1,76.6%,75.1%,-25.9% (active),–,83.9%,–,80.8%,–,94.6%,–
COc1cc2c(cc1OC)C(=O)/C(=C/c1cc(-c3ccc4c(c3)OCO4)n[nH]1)C2,-43.8% (active),-46.7% (active),14.4%,33.6%,52.7%,-50.4% (active),-15% (active),–,37.9%,–
COc1cc2c(cc1-c1c(C)noc1C)ncc1nc(C3CCCCC3)n([C@@H](C)COC(F)F)c12,14.5%,13.3%,41.8%,4.85% (active),43.8%,35.6%,37%,14.3%,76.6%,–
Oc1cccc2oc(=S)[nH]c12,90.4%,106%,–,108%,110%,125%,–,109%,97.4%,–
Cn1c(=O)c2c(ncn2CC(=O)Nc2ccc(S(N)(=O)=O)cc2)n(C)c1=O,105%,99.9%,108%,87.8%,112%,106%,106%,101%,105%,–
Nc1ncnc2nc(Br)[nH]c12,91.8%,–,102%,95.2%,106%,106%,97.1%,103%,99.8%,92.8%
CCC(CC)C(=O)OC(C)COc1ccc(C(C)(C)C)cc1 (stereo not given),98.2%,–,113%,102%,112%,107%,109%,110%,100%,86.2%
O=P(O)(c1ccccc1)c1ccccc1I,88.8%,–,102%,86.8%,96.2%,108%,98.8%,97%,103%,98.2%
Cn1cc(-c2nc(-c3c[nH]c4ncccc34)cs2)c2cc(Cl)ccc21,–,34.2%,–,71.7%,46.3%,69.9%,44.7%,61.6%,60.3%,63.2%
O=C(O)/C(=C/c1ccc(O)cc1)c1ccccc1,–,95.5%,98.7%,112%,99%,103%,94.6%,–,84.4%,95.7%
O=C1C=C(C(O)c2ccc(O)cc2)C(=O)c2ccccc21 (stereo not given),87.7%,–,–,85.8%,86.3%,96.2%,105%,120%,99.7%,104%
O=c1[nH]c(=S)[nH]c2nc[nH]c12,–,99.2%,107%,112%,105%,115%,95.1%,–,90.5%,–
COc1ccc2c(c1)c(-c1nc(-c3c[nH]c4ncccc34)cs1)cn2C,–,44.3%,–,63.9%,59.8%,103%,–,77.2%,55%,80.8%
CCCCCCCN(CCCCCCC)C(=N)c1ccnc2ccccc12,-44.5% (active),–,5.2% (active),–,4.57% (active),-41.8% (active),-52.5% (active),-43.6% (active),–,-40.8% (active)
Cn1cc(-c2csc(-c3cn(C(=O)OC(C)(C)C)c4ccccc34)n2)c2cccnc21,–,75.3%,–,74.9%,59.8%,14.6%,29.3%,73.1%,104%,76.3%
